# Records with an inconclusive call do not appear. The source made the active and inactive calls. How the source made its calls, unless noted: active means hit-call score of the fitted dose curve at least 0.9, where 1 is the maximum; inactive means score below 0.9.
# Assays:
# [1] = read-out: NAD(P)H dehydrogenase [quinone] 1 (NQO1), NQO1 (gene 1728); assay: LTEA_HepaRG_NQO1: Life Technologies and Expression Analysis (LTEA) Assay for NAD(P)H dehydrogenase [quinone] 1 (NQO1) using HepaRG (AID 2283526); settings: mRNA level, 48 h; actives raise or lower the signal
# Summary of the method: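 HepaRG, 48 h post-plating → serum-free induction medium → test chemical 48 h (duplicate, 100 uM top, half-log x8, 0.5% DMSO) → RNA isolation → qRT-PCR, ACTB/GAPDH/POLR2A normalization; bidirectional curve fit vs DMSO baseline.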
# [2] = read-out: Nuclear factor erythroid 2-related factor 2 (Homo sapiens) (UniProt Q16236); assay: LTEA_HepaRG_NFE2L2: Life Technologies and Expression Analysis (LTEA) Assay for Nuclear factor erythroid 2-related factor 2 (NFE2L2) Transcription Factor using HepaRG (AID 2283527); settings: mRNA level, 48 h; actives raise or lower the signal;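 further: TaqMan qRT-PCR transcript level normalised to ACTB GAPDH and POLR2A housekeeping genes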
# Summary of the method: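 Differentiated human HepaRG cells in serum-free induction medium were exposed for 48 h to eight concentrations (top 100 uM, half-log dilutions, 0.5% DMSO), in duplicate. NFE2L2 mRNA was quantified by TaqMan qRT-PCR, normalized to ACTB, GAPDH and POLR2A, with bidirectional fitting versus DMSO.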
# [3] = read-out: succinate dehydrogenase complex iron sulfur subunit B (SDHB), SDHB (gene 6390); assay: LTEA_HepaRG_SDHB: Life Technologies and Expression Analysis (LTEA) Assay for succinate dehydrogenase complex iron sulfur subunit B (SDHB) using HepaRG (AID 2283528); settings: mRNA level, 48 h; actives raise or lower the signal
# Summary of the method: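 A human HepaRG culture in serum-free induction medium received test chemicals for 48 h over an eight-point range capped at 100 uM. SDHB expression change was quantified by qRT-PCR.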
# [4] = read-out: Signal transducer and activator of transcription 3 (Homo sapiens) (UniProt P40763); assay: LTEA_HepaRG_STAT3: Life Technologies and Expression Analysis (LTEA) Assay for Signal transducer and activator of transcription (STAT3) using HepaRG (AID 2283529); settings: mRNA level, 48 h; actives raise or lower the signal
# Summary of the method: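 Differentiated human HepaRG cells in serum-free induction medium were exposed in duplicate for 48 h to eight half-log concentrations up to 100 uM in 0.5% DMSO. STAT3 mRNA was quantified by TaqMan qRT-PCR, normalized to ACTB, GAPDH and POLR2A, and fitted bidirectionally against DMSO.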
# [5] = read-out: solute carrier (SLCO1B1), SLCO1B1 (gene 10599); assay: LTEA_HepaRG_SLCO1B1: Life Technologies and Expression Analysis (LTEA) Assay for solute carrier (SLCO1B1) using HepaRG (AID 2283530); settings: mRNA level, 48 h; actives raise or lower the signal
# Summary of the method: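 Differentiated human HepaRG cells, plated 48 h, switched to serum-free induction medium and exposed in duplicate for 48 h to 8 half-log concentrations (top 100 uM) in 0.5% DMSO. SLCO1B1 mRNA by TaqMan qRT-PCR, normalized to ACTB/GAPDH/POLR2A.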
# [6] = read-out: Transforming Growth Factor (TGFA), TGFA (gene 7039); assay: LTEA_HepaRG_TGFA: Life Technologies and Expression Analysis (LTEA) Assay for Transforming Growth Factor (TGFA) using HepaRG (AID 2283532); settings: mRNA level, 48 h; actives raise or lower the signal
# Summary of the method: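 Differentiated human HepaRG cells, plated 48 h then switched to serum-free induction medium, were exposed in duplicate for 48 h to 8-point half-log series from 100 uM in 0.5% DMSO. TGFA mRNA measured by qRT-PCR, normalized to ACTB/GAPDH/POLR2A, bidirectional fit versus DMSO.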
# [7] = read-out: Transforming Growth Factor (TGFB1), TGFB1 (gene 7040); assay: LTEA_HepaRG_TGFB1: Life Technologies and Expression Analysis (LTEA) Assay for Transforming Growth Factor (TGFB1) Transporter using HepaRG (AID 2283533); settings: mRNA level, 48 h; actives raise or lower the signal
# Summary of the method: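 Differentiated human HepaRG cells in serum-free induction medium were exposed in duplicate for 48 h to eight concentrations (top 100 uM, half-log steps, 0.5% DMSO). TGFB1 mRNA was quantified by qRT-PCR, normalized to ACTB, GAPDH, POLR2A, and fitted bidirectionally against DMSO.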
# [8] = read-out: TIMP1, TIMP1 (gene 7076); assay: LTEA_HepaRG_TIMP1: Life Technologies and Expression Analysis (LTEA) Assay for TIMP1 using HepaRG (AID 2283534); settings: mRNA level, 48 h; actives raise or lower the signal;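 further: TaqMan qRT-PCR signal normalized to ACTB GAPDH and POLR2A housekeeping genes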
# Summary of the method: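 Differentiated human HepaRG cells in serum-free induction medium were exposed 48 h to chemicals (8 half-log concentrations, top 100 uM, 0.5% DMSO). TIMP1 mRNA was quantified by TaqMan qRT-PCR, normalized to ACTB/GAPDH/POLR2A; bidirectional fit versus DMSO.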
# [9] = read-out: Tumor necrosis factor receptor 1 (TNFRSF1A), TNFRSF1A (gene 7132); assay: LTEA_HepaRG_TNFRSF1A: Life Technologies and Expression Analysis (LTEA) Assay for Tumor necrosis factor receptor 1 (TNFRSF1A) using HepaRG (AID 2283535); settings: mRNA level, 48 h; actives raise or lower the signal
# Summary of the method: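 Differentiated human HepaRG cells were exposed in duplicate for 48 h in serum-free induction medium to eight concentrations (top 100 uM, half-log steps, 0.5% DMSO). TNFRSF1A mRNA was quantified by qRT-PCR, normalized to ACTB, GAPDH and POLR2A, then fitted bidirectionally against DMSO.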
# [10] = read-out: Thyroid Hormone Responsive (THRSP), THRSP (gene 7069); assay: LTEA_HepaRG_THRSP: Life Technologies and Expression Analysis (LTEA) Assay for Thyroid Hormone Responsive (THRSP) using HepaRG (AID 2283536); settings: mRNA level, 48 h; actives raise or lower the signal
# Summary of the method: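 Differentiated human HepaRG cells were exposed in duplicate for 48 h in serum-free induction medium to eight concentrations (top 100 uM, half-log steps, 0.5% DMSO). Expression was quantified by TaqMan qRT-PCR, normalized to ACTB, GAPDH and POLR2A, with bidirectional fitting against DMSO.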
# [11] = read-out: UDP glucuronosyltransferase (UGT1A1), UGT1A1 (gene 54658); assay: LTEA_HepaRG_UGT1A1: Life Technologies and Expression Analysis (LTEA) Assay for UDP glucuronosyltransferase (UGT1A1) using HepaRG (AID 2283538); settings: mRNA level, 48 h; actives raise or lower the signal
# Summary of the method: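 Readout is UGT1A1 transcript level by qRT-PCR, normalized to three housekeeping genes, after 48 h chemical treatment of HepaRG cells. Concentrations ran from 100 uM down in half-log steps with 0.5% DMSO, and gain or loss relative to DMSO was fitted.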
# [12] = read-out: UDP glucuronosyltransferase (UGT1A6), UGT1A6 (gene 54578); assay: LTEA_HepaRG_UGT1A6: Life Technologies and Expression Analysis (LTEA) Assay for UDP glucuronosyltransferase (UGT1A6) using HepaRG (AID 2283539); settings: mRNA level, 48 h; actives raise or lower the signal
# Summary of the method: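 Human HepaRG cells were dosed for 48 h in serum-free induction medium with 0.5% DMSO vehicle, eight-point half-log series from 100 uM, in duplicate. UGT1A6 mRNA was measured by qRT-PCR, normalized to ACTB, GAPDH, POLR2A, and fitted bidirectionally against DMSO.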
# [13] = read-out: X-box binding protein 1 (XBP1), XBP1 (gene 7494); assay: LTEA_HepaRG_XBP1: Life Technologies and Expression Analysis (LTEA) Assay for X-box binding protein 1 (XBP1) using HepaRG (AID 2283540); settings: mRNA level, 48 h; actives raise or lower the signal
# Summary of the method: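 Differentiated human HepaRG cells in serum-free induction medium were exposed in duplicate for 48 h to eight half-log concentrations up to 100 uM in 0.5% DMSO. XBP1 mRNA was quantified by qRT-PCR, normalised to ACTB, GAPDH and POLR2A, with bidirectional fitting against DMSO.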
# [14] = LTEA_HepaRG_LDH_cytotoxicity: Cytotoxicity Assessment in the Life Technologies and Expression Analysis (LTEA) Assay (AID 2283563; active means hit-call score of the fitted dose curve at least 0.9, where 1 is the maximum)
# Summary of the method: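 Differentiated human HepaRG cells, plated 48 h beforehand, were switched to serum-free induction medium and exposed for 48 h to eight half-log concentrations (top 100 uM) in 0.5% DMSO. LDH was measured in spent medium; activity was fitted relative to DMSO vehicle.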
# [15] = read-out: Cellular tumor antigen p53 (Homo sapiens) (UniProt P04637); assay: LTEA_HepaRG_TP53: Life Technologies and Expression Analysis (LTEA) Assay for Tumor Protein P53 (TP53) using HepaRG (AID 2283537); settings: mRNA level, 48 h; actives raise or lower the signal
# Summary of the method: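 Gain or loss of TP53 mRNA signal is scored relative to 0.5% DMSO after 48 h chemical treatment of HepaRG liver cells, tested in duplicate at eight half-log concentrations up to 100 uM.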
# [16] = TOX21_p53_BLA_p2_viability: Viability Assessment in the Tox21 HCT-116 p53 Agonism Beta-lactamase Assay, Phase 2 (AID 2283591; active means hit-call score of the fitted dose curve at least 0.9, where 1 is the maximum;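 further: compound exposure lasted 16 h at 37 °C; actives lower the ATP signal meaning cytotoxicity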)
# Summary of the method: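 HCT-116 p53-bla cells (4000/well) rested 5 h at 37C, then received compounds in DMSO (217-fold dilution) for 16 h at 37C, 5% CO2. After the CCF4 read, CellTiter-Glo was added; ATP luminescence was read after 30 min at room temperature.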
# [17] = target: Cellular tumor antigen p53 (Homo sapiens) (UniProt P04637); assay: TOX21_p53_BLA_p2_ratio: Tox21 HCT-116 p53 Agonism Beta-lactamase Assay, Ratio, Phase 2 (AID 2283592; active means hit-call score of the fitted dose curve at least 0.9, where 1 is the maximum)
# Summary of the method: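 HCT116 cells carrying a p53-responsive beta-lactamase reporter were plated, incubated 5 h at 37C, then dosed with compounds in DMSO (217-fold dilution) for 16 h. CCF4-AM substrate was added for 2 h at room temperature; the 460/530 nm emission ratio gave gain-of-signal activity relative to DMSO.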
# [18] = TOX21_p53_BLA_p3_viability: Viability Assessment in the Tox21 HCT-116 p53 Agonism Beta-lactamase Assay, Phase 3 (AID 2283593; active means hit-call score of the fitted dose curve at least 0.9, where 1 is the maximum;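 further: cells exposed to compound for 16 h before reading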)
# Summary of the method: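 HCT-116 cells (4000/well) rested 5 h at 37C, then got DMSO compounds by pin tool (217-fold dilution) for 16 h at 37C, 5% CO2. After the bla read, CellTiter-Glo was added and luminescence read at 30 min, room temperature.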
# Chain of Signal transducer and activator of transcription 3 (Homo sapiens) (P40763 whole entry, looked up): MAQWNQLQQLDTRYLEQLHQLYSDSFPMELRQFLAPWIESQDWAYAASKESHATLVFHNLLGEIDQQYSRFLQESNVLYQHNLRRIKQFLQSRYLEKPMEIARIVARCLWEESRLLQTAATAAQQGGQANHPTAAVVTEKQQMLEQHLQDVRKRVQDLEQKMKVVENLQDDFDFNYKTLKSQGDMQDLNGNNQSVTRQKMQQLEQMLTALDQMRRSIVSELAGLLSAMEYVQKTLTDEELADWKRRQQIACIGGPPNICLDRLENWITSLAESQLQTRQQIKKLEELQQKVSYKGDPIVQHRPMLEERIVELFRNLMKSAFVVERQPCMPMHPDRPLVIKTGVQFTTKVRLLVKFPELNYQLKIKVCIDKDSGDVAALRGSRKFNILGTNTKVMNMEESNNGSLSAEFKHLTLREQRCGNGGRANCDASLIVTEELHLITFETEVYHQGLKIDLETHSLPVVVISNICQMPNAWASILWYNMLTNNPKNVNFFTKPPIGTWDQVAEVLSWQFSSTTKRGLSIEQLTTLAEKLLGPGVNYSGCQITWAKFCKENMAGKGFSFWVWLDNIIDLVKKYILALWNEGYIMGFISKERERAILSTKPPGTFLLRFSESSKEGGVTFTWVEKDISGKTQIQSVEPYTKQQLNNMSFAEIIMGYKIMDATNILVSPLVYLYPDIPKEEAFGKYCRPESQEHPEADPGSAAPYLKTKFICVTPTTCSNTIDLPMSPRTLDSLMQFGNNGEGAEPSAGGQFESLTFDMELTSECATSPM
# Chain of Cellular tumor antigen p53 (Homo sapiens) (P04637 whole entry, looked up): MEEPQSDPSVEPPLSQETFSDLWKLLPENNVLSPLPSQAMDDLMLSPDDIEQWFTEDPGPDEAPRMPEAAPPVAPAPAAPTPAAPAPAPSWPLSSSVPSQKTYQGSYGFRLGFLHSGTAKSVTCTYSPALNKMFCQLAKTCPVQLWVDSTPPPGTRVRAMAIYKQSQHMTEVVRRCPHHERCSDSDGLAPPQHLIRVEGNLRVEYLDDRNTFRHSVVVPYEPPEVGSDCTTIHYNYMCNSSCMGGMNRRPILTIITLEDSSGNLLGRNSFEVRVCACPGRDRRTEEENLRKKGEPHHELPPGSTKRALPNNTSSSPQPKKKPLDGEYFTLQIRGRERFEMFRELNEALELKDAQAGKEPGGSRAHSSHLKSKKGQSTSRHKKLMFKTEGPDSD
# Chain of Nuclear factor erythroid 2-related factor 2 (Homo sapiens) (Q16236 whole entry, looked up): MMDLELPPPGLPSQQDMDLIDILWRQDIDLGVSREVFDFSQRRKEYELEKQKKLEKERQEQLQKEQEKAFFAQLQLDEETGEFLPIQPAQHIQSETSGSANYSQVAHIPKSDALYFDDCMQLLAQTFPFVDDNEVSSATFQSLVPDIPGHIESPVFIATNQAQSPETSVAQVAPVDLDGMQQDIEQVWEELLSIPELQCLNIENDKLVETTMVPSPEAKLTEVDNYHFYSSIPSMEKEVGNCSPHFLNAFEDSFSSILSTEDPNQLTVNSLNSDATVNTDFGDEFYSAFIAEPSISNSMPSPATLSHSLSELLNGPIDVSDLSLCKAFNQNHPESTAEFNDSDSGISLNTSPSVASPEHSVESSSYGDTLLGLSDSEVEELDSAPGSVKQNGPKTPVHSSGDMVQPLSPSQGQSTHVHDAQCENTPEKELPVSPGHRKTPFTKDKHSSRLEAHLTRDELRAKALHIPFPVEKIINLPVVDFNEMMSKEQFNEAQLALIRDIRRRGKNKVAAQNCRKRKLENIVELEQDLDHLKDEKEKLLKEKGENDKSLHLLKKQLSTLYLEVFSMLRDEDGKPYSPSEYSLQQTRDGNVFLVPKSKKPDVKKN
structure (smiles),measurement,setting,value
CCNC(=O)NC(=O)C(C#N)=NOC,outcome,[1],inactive
same,outcome,[2],inactive
same,outcome,[3],inactive
same,outcome,[4],inactive
same,outcome,[5],inactive
same,outcome,[6],inactive
same,outcome,[7],inactive
same,outcome,[8],inactive
same,AC50,[9],270 nM (active)
same,outcome,[10],inactive
same,outcome,[11],inactive
same,AC50,[12],306 nM (active)
same,outcome,[13],inactive
same,outcome,[14],inactive
CS(=O)(=O)c1ccc(C(=O)C2C(=O)CCCC2=O)c([N+](=O)[O-])c1,outcome,[1],inactive
same,outcome,[2],inactive
same,outcome,[3],inactive
same,outcome,[4],inactive
same,outcome,[5],inactive
same,outcome,[6],inactive
same,outcome,[7],inactive
same,outcome,[8],inactive
same,outcome,[9],inactive
same,outcome,[10],inactive
same,outcome,[15],inactive
same,outcome,[11],inactive
same,outcome,[12],inactive
same,outcome,[13],inactive
same,outcome,[14],inactive
same,outcome,[16],inactive
same,outcome,[17],inactive
same,outcome,[18],inactive
CC(C)(C)C(=O)C(Oc1ccc(Cl)cc1)n1cncn1 (stereo unspecified),outcome,[1],inactive
same,outcome,[2],inactive
same,outcome,[3],inactive
same,outcome,[4],inactive
same,outcome,[5],inactive
same,outcome,[6],inactive
same,outcome,[7],inactive
same,outcome,[8],inactive
same,outcome,[9],inactive
same,AC50,[10],33000 nM (active)
same,outcome,[15],inactive
same,AC50,[11],6350 nM (active)
same,outcome,[12],inactive
same,outcome,[13],inactive
same,outcome,[14],inactive
same,outcome,[16],inactive
same,outcome,[17],inactive
same,outcome,[18],inactive
O=P(O)(O)CCCl,outcome,[1],inactive
same,outcome,[2],inactive
same,outcome,[3],inactive
same,outcome,[4],inactive
same,outcome,[5],inactive
same,outcome,[6],inactive
same,outcome,[7],inactive
same,outcome,[8],inactive
same,outcome,[9],inactive
same,outcome,[10],inactive
same,AC50,[15],254 nM (active)
same,outcome,[11],inactive
same,outcome,[12],inactive
same,outcome,[13],inactive
same,outcome,[14],inactive
same,outcome,[17],inactive

# From PubChem BioAssay (EPA / NIEHS)
